This is part of a sample that, as a whole, favours compounds with a hit. Of some 83,000 tested, about 20% had one in any assay.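 Growth was measured after 48 h exposure to one concentration of compound in 96-well plates. Values under 10 count as active.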 A number with no mark means an inactive call. Calls of active or inactive are those of the source.
Columns and labels:
Test in all cases: NCI-60 one-dose screen, 48 h (100 = growth as untreated, 0 = no growth, -100 = all killed)
Conditions in all cases: 10 µM unless noted
NCI-H23 lung = test system: NCI-H23 lung
NCI-H226 lung = test system: NCI-H226 lung
NCI-H322M lung = test system: NCI-H322M lung
HOP-62 NSCLC = test system: HOP-62 NSCLC
NCI-H460 lung = test system: NCI-H460 lung
HOP-92 NSCLC = test system: HOP-92 NSCLC
NCI-H522 lung = test system: NCI-H522 lung
A549/ATCC NSCLC = test system: A549/ATCC NSCLC
786-0 renal = test system: 786-0 renal
COLO 205 colon = test system: COLO 205 colon

Row | Structure (SMILES) | growth (NCI-H23 lung) | growth (NCI-H226 lung) | growth (NCI-H322M lung) | growth (HOP-62 NSCLC) | growth (NCI-H460 lung) | growth (HOP-92 NSCLC) | growth (NCI-H522 lung) | growth (A549/ATCC NSCLC) | growth (786-0 renal) | growth (COLO 205 colon)
1 | Clc1ccc2c(c1)N(CCCN1CCCC1)c1ccccc1S2 | 62.5% | 88.2% | 36.3% | 56.4% | 30% | -4.23% (active) | 71.1% | 58.6% | 45.1% | -30.8% (active)
2 | COC(=O)[C@H](C)NC(=O)NC(=O)NC(=O)CI | 86.2% | 89.2% | 103% | 98.4% | 104% | -21.4% (active) | -75% (active) | 96.4% | 63.9% | 32%
3 | NS(=O)(=O)c1ccc(-n2nc(-c3ccc(Cl)cc3)c3ccccc3c2=O)cc1 | 101% | 96.1% | 148% | 92.6% | 96.3% | 80.9% | 87.4% | 87.5% | 92.7% | 111%
4 | COc1ccc(C2CC(c3ccc(Nc4nc(Nc5ccc(F)cc5)nc(Nc5ccc(Cl)cc5)n4)cc3)=NN2C(C)=O)cc1 (stereo not given) | 91.8% | 97.7% | 123% | 110% | 102% | 82.8% | 58.1% | 90.2% | 98.9% | 96.1%
5 | Cc1onc2c(-c3ccccc3)n[nH]c(=O)c12 | 100% | 110% | 72.5% | 90.2% | 109% | 52.3% | 94.4% | 114% | 95% | 146%
6 | COC(=O)/C=C1\S/C(=N\Nc2ccc([N+](=O)[O-])cc2[N+](=O)[O-])N(C2CCCCC2)C1=O | 60% | 80.7% | 99.3% | 86.8% | 35.1% | 8.36% (active) | 43.6% | 87.6% | 61.1% | 42.5%
7 | COc1cc(C(=O)c2cc(C)c3[nH]c4ccc(C)cc4c3c2C)cc(OC)c1OC | 16.7% | 54.4% | 39.9% | 38.9% | 6.57% (active) | 29.2% | 19.8% | 20.9% | 19.4% | -19.2% (active)
8 | Cc1cccc(NC2=C(Cl)C(=O)c3nc(C)ccc3C2=O)c1 | -27.8% (active) | -0.0359% (active) | 13.5% | 42.8% | 5.47% (active) | -68.7% (active) | -24% (active) | 16.7% | 3.53% (active) | 111%
9 | Cn1cc(-c2cc3ncnc(Nc4ccc(CC(=O)Nc5cc(C(C)(C)C)on5)cc4)c3s2)cn1 | 50.2% | 26% | 32.9% | 58.1% | 28.4% | 35.8% | 36.3% | 21.6% | 36% | 24.7%
10 | COc1cccc(OC)c1C(=O)N[C@@H]1C(=O)N2[C@@H]1SC(C)(C)[C@@H]2C(=O)O | 103% | 107% | 95.6% | 103% | 112% | 44.9% | 88.7% | 105% | 95.6% | 107%
